Screens from PubChem.
PLK1 PBD block: PLK1 (human) polo-box domain binding inhibition | P53350 | Plk1 PBD binding of FITC phosphopeptide, fluorescence polarization | Potency, µM, for the others: max response, negative = inhibition, most hits filed as inhibitors | 2.8% of 360,000 active | AID 720504; further: series mostly up to about 57 µM; nearly all actives have a fitted effect of over 65% in size
Target sequence (P53350 whole entry, looked up, the tested form may be a part): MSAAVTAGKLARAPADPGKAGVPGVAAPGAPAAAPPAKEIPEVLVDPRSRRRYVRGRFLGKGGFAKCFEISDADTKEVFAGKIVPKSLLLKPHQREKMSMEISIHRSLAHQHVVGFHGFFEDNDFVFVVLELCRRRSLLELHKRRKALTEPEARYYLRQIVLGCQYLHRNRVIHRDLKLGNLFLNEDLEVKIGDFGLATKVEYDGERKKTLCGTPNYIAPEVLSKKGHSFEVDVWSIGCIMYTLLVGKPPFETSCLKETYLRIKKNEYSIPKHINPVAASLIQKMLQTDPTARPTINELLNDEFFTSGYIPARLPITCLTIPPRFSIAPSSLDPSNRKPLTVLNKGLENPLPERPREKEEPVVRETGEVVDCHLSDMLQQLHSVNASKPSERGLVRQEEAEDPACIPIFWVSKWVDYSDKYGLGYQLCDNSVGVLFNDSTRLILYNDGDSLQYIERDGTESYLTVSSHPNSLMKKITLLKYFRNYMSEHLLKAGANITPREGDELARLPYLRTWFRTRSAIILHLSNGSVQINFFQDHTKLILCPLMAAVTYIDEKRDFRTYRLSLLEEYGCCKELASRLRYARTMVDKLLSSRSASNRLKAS
VDR inhibitor: inhibitors of human vitamin D receptor. P11473. VDR-SRC2-3 peptide fluorescence polarization, 2 h. Potency, µM, for the others: max response, negative = inhibition, usual class: inhibitors. 0.93% of 400,000 active. AID 504847
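After 23 nl compound addition and a short centrifugation, plates sat for 2 hours at ambient temperature; polarization of fluorescence then indicated loss of VDR binding to peptide SRC2-3.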
IDH1 R132H inh: human IDH1 R132H inhibition | IDH1-R132H enzyme, NADPH consumption, diaphorase/resazurin fluorescence | O75874 | 0.093% of 390,000 active | Potency, µM (doses to about 76.6 µM), inactives show at the highest dose activity change, negative = inhibition, most hits filed as inhibitors; further: nearly all actives have a fitted effect of over 65% in size
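IDH1-R132H (0.5 ug/mL dispensed) in pH 7.5 Tris buffer was preincubated 30 min with compound, then given a substrate mix of 0.016 mM NADPH and 2 mM alpha-KG for 80 min at room temperature; remaining NADPH was read by diaphorase/resazurin fluorescence.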
TrxR1 substrate: is turned over as a substrate by rat TrxR1; O89049; purified TrxR1 substrate turnover, NADPH consumption readout; Potency, µM (titrated, usually from 114 µM), inactives show at the highest dose activity change, negative = substrate turnover; 0.01% of 390,000 active; further: nearly all actives have a fitted effect of over 50% in size
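Rat TrxR1, dispensed at 90 nM, was prereduced with 400 uM NADPH (final) for 5 min at ~22 deg C, then incubated with compound 15 min before 400 uM selenite. A first-read NADPH fluorescence drop versus no-compound background flagged substrates.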
rTrxR1 inhibitor: rat TrxR1 inhibition; O89049; recombinant rTrxR1, NADPH fluorescence consumption, selenite substrate; Potency, µM (top dose mostly 114 µM), for inactives: at the highest dose activity change, negative = inhibition, most hits filed as inhibitors; 1% of 390,000 active; AID 588453; further: nearly all actives have a fitted effect of over 65% in size
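Rat TrxR1 (90 nM in the dispensed reagent) was pre-reduced with 400 uM NADPH for 5 min at room temperature, then incubated with compound for 15 min. After 400 uM selenite was added, NADPH fluorescence (Ex 340/Em 450 nm) was followed for 8 min.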
Sfp inh: blocks B. subtilis Sfp PPTase activity; Q9F4F7; Biochemical Sfp PPTase activity, qHTS; Potency, µM, without a hit: largest response in the series, negative = inhibition, actives largely listed as inhibitors; 3.5% of 310,000 active; AID 1490;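 further: the enzyme is Sfp with the accession as filed and its product quenches rhodamine fluorescence; 0% = enzyme reaction without inhibitor and -100% = no enzyme wells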
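Sfp 15 nM + cpd, 15 min RT; start w/ rhodamine-CoA 5 uM, BHQ-2-YbbR 12.5 uM (final); 50 mM Hepes pH 7.6, 10 mM MgCl2, 0.01% NP-40, 0.01% BSA; read 525/598 nm at 0 and 30 min.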
* = called active by the depositor; ? = inconclusive; nt = no result given; ! = not active in a repeat; [ ] = another dose, or the depositor's remark. The list is not random: actives were taken first. Their share in the collection is about 5.2%. The call rests on the fitted dose curve; in most records, active means well fitted curve in the direction sought with a large enough effect; inconclusive means small, poorly fitted or top-dose-only effect, or another doubt; inactive means no such curve, though single readings can be large; an effect the other way counts as inactive or inconclusive. Unless noted, on the % scale 0 is the no-effect control and ±100 the full control effect; potency means the concentration at half of the fitted maximal effect.

SMILES | PLK1 PBD block | VDR inhibitor | IDH1 R132H inh | TrxR1 substrate | rTrxR1 inhibitor | Sfp inh
Cc1cccc(-n2c(C)nnc2SCC(=O)NC(C)c2ccco2)c1 (configuration not stated) | nt | nt | nt | 9% | 10% | nt
CC(=O)NC(=O)NC1OC(=O)C(Cl)=C1Cl (configuration not stated) | ? | 2% | 5% | -2% | 1.6µM* | -20%
O=C(Cn1nc(-c2ccco2)ccc1=O)Nc1cc(Cl)ccc1Cl | -13% | -20% | 0% | 18% | ? | 45µM*
O=[N+]([O-])c1ccc(O)c(C2=NNC(c3ccccc3F)C2)c1 (configuration not stated) | ? | 79µM* | 10% | -1% | 35µM* | 19%
COC(=O)c1cc(Cl)c(NC(=O)/C=C/c2ccc(Cl)cc2Cl)cc1OC | -4% | -5% | -1% | 13% | 11% | 5%
Cc1sc2nc(C(C)C)oc(=O)c2c1C | -5% | -6% | 13% | 1% | 9% | 14%
CCOc1ccccc1NC(=O)CSc1ccc(-c2ccco2)nn1 | -20% | -15% | 9% | -3% | 35µM* | 50µM*
Cc1sc2nc(CSc3ccc([N+](=O)[O-])cc3)[nH]c(=O)c2c1C | nt | nt | nt | nt | nt | 50µM*
COc1ccc(NC(=S)Nc2ccc3nsnc3c2)cc1 | 13µM* | 89µM* | 20% | -11% | ? | 56µM*
OCCN(Cc1ccccc1)CC(O)COc1ccc(-c2ccccc2)cc1 (configuration not stated) | 1% | 4% | 0% | 0% | 13% | 50µM*
CCOc1ccc2oc(=O)cc(CN3CCN(c4ccc(Cl)cc4)CC3)c2c1 | nt | 10% | 9% | -5% | 2% | nt
O=C(/C=C/c1cccc(Cl)c1)c1ccc([N+](=O)[O-])o1 | 6.7µM* | ? | ? | -2% | 1.6µM* | nt
Cc1nc2c(-c3ccccc3)c(C)nn2c(C)c1CCC(=O)NCc1ccc(Cl)cc1 | nt | -2% | -2% | 12% | 22% | nt
COc1ccc(-c2csc(C(C)(O)c3ccc(OC)cc3)n2)cc1 (configuration not stated) | 5% | nt | nt | nt | nt | nt
O=C(COCc1cc(-c2cccs2)on1)NCc1ccccc1Cl | nt | 1% | 0% | -8% | -14% | nt
COc1cccc(C2/C(=C(\O)c3ccc4c(c3)OCCO4)C(=O)C(=O)N2CCCn2ccnc2)c1 (configuration not stated) | 27µM* | ? | -7% | 4%[57.1 µM] | 17%[57.1 µM] | 15%
Cc1ccc2c(c1)C(c1ccncc1)=NNC(c1ccccc1)=N2 | 21µM* | ? | 6% | 4%[57.1 µM] | 3%[57.1 µM] | -13%
O=C(CN(C(=O)Cn1nnc(-c2cccs2)n1)c1ccc2c(c1)OCCO2)NCc1ccccc1 | 0% | 3% | -2% | -6% | 2%[57.1 µM] | -10%
CCSc1nnc(-c2cccnc2)n1Cc1ccco1 | -8% | 6% | -2% | 3% | ? | 40µM*
O=C(c1ccc([N+](=O)[O-])cc1)N1CCN(c2ncc(Br)cn2)CC1 | 27µM* | ? | 4% | 4% | 13% | 8%
COc1ccccc1NS(=O)(=O)c1cc(NC(=O)Nc2ccc(Cl)cc2Cl)ccc1N1CCCCC1 | ? | -16% | -3% | 3% | 8% | -9%
COC(=O)c1ccc2nc(-c3ccc(C)cc3)c(CC3CCCCC3)n2c1 | -4% | nt | nt | nt | nt | nt
Cc1ccc(CCNC(=O)c2c(C)oc3ncnc(N4CCOCC4)c23)cc1 | nt | 13% | 25% | -6% | -10% | nt
CCN(CC)CCN1C(=O)C(=O)/C(=C(/O)c2ccc3c(c2)CC(C)O3)C1c1ccc(OC)cc1 (configuration not stated) | 1% | -3% | -5% | -18% | 45µM* | 22%
c1ccc(-c2nc(-c3cnc4ccccc4n3)cs2)cc1 | nt | nt | nt | 7% | 49%[0.0914 µM] | nt
SMILES | PLK1 PBD block | VDR inhibitor | IDH1 R132H inh | TrxR1 substrate | rTrxR1 inhibitor | Sfp inh
O=C(CS)Nc1ccc2ccccc2c1 | -19% | 79µM* | -4% | -2% | 12% | ?
Cc1ccc(-n2cc(CN3CCNC(=O)CC3)c(-c3cccc(C)c3)n2)cc1 | 17µM* | ? | 4% | 7%[57.1 µM] | 10%[57.1 µM] | -12%
CC(=O)NNC(=O)c1sc(=S)n2c1[nH]c(=O)c1sccc12 | 21µM* | -1% | 30% | -10%[57.1 µM] | 5%[57.1 µM] | 18µM*
O=S(=O)(c1ccc(NC(=S)NCc2ccco2)cc1)N1CCCCC1 | -14% | 5% | -11% | -7% | -21% | 9%
O=C(COc1ccc(S(=O)(=O)NC2CCCCC2)cc1Cl)NCc1cccnc1 | ? | 9% | 0% | -2% | -6% | 18µM*
FC(F)(F)c1ccccc1-c1nc(N2CCOCC2)c2ccccc2n1 | nt | ? | nt | nt | nt | 10%
COc1cc(/C=C2/C(=O)N(c3ccc(C(=O)O)cc3)N=C2C)cc(OC)c1O | 40% | -1% | 13% | -11% | -34% | 40µM*
CC(Sc1nnc(-c2ccco2)n1N)C(=O)NC1CCCCC1C (configuration not stated) | -4% | 15% | 0% | -8% | ? | nt
CC(C)CC1NC(=O)c2cc3ccccc3cc2-n2c1nc1cc(Cl)ccc1c2=O (configuration not stated) | -4% | nt | -8% | nt | nt | nt
CN(CCCc1cnc[nH]1)C(=S)NCCCN(Cc1ccc(Cl)cc1)c1ccc(Br)cn1 | nt | -10% | nt | 0% | 17% | nt
O=C(O)Cc1sc(Nc2ccc(F)cc2)nc1-c1cccs1 | ? | ? | -3% | -5% | -32% | 22µM*
O=C(NCc1ccco1)c1ccccc1Br | 27µM* | ? | 8% | 8%[57.1 µM] | 14%[57.1 µM] | 17%
CCOc1cc(/C=C2/C(=N)N3C(=NC2=O)SN=C3S(=O)(=O)CC)ccc1OC(=O)c1ccco1 | 27µM* | 89µM* | -8% | -8% | -17% | 11%
Cc1ccc(C)c(S(=O)(=O)c2cn(C)c3cc(F)c(F)cc3c2=O)c1 | nt | -17% | -14% | -7% | -5% | nt
O=[N+]([O-])c1ccc(O)c2ncccc12 | -13% | 40µM*! | 13% | ? | ? | -25%
Nc1ccc(Cc2ccc(C=O)cc2)cc1 | nt | nt | nt | 6% | 28% | nt
O=S(=O)(CCN(CCS(=O)(=O)C(F)(F)F)CC1CCCO1)C(F)(F)F (configuration not stated) | 27µM* | ? | -1% | 3%[2.29 µM] | ? | 5%
CCN(CC)c1ccc(C(=O)OCC(=O)NC2CCCCC2C)cc1 (configuration not stated) | 30µM* | -13% | 2% | 2% | 8% | -14%
